Screens: PubChem BioAssay, National Center for Advancing Translational Sciences (NCATS)
Rows were chosen to be rich in hits. Some 9% of all compounds tested hit in one or more screens of this group.
HPGD block = inhibitors of human 15-hydroxyprostaglandin dehydrogenase (HPGD); Potency, µM, actives largely listed as inhibitors; P15428; purified HPGD, NADH fluorescence kinetic, PGE2 substrate; AID 894; 150,000 compounds, 4.3% hits
Target sequence (P15428 whole entry, looked up): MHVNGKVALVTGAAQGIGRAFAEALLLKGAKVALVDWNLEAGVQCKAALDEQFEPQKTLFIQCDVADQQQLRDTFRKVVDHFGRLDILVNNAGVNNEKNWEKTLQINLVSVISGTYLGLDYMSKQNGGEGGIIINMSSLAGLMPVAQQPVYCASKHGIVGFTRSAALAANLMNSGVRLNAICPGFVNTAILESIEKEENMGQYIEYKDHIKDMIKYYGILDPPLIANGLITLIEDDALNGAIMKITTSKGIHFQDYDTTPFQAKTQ
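20 nM HPGD preincubated 15 min at room temperature with compound in 50 mM Tris-HCl pH 8, 0.01% Tween 20. Started with 1 mM NAD+ and 30 uM prostaglandin E2; NADH fluorescence (360/450 nm) read 5 times over 30-s intervals, last minus first.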
ALDH1A1 block = blocks purified human ALDH1A1 activity; AID 1030; Potency, µM (titrated, usually from 75.3 µM), most hits filed as inhibitors; 220,000 compounds, 7.3% hits; P00352; Purified ALDH1A1, NADH fluorescence, propionaldehyde substrate
IMPase inh = cell-permeable inhibitors of inositol monophosphatase (IMPase). P97697. CHO-M1 cells, IP1 accumulation, HTRF TR-FRET ratio. inhibition (IP1 accumulation), % at 46.1 µM. 120,000 tested, under 10 active. AID 901; active means well fitted curve in the direction sought with a large enough effect in the signal ratio, not every such curve was filed as active; inconclusive means small, poorly fitted or top-dose-only effect, or a change in a side signal; inactive means no such curve, though single readings can be large or run the other way; the % refers to the signal ratio;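 further: cells stimulated with carbachol in lithium chloride buffer; higher means more IMPase inhibition seen as more IP1 and lower FRET ratio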
Target sequence (P97697 whole entry, looked up): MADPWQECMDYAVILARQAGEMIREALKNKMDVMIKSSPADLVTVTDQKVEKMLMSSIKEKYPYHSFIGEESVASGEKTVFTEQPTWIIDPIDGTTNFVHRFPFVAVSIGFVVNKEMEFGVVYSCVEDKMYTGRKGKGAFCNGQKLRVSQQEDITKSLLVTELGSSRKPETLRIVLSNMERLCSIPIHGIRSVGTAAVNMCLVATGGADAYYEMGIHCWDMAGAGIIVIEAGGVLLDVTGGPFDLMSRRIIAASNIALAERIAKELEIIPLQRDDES
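CHO-M1, 2000 cells/well, cultured 16–30 h; cpd up to 46 uM; carbachol (50 uM solution, stimulation buffer w/ 50 mM LiCl, pH 7.4), 30 min 37C; IP-One TR-FRET, 10 min RT; Ex 320/Em 665, 620; Hill-fit AC50.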
Of the large screens only hits and unclear results are named; the others gave an inactive call. Unless noted, the call rests on the fitted dose curve; in most records, active means well fitted inhibition curve with a large enough effect (not every such curve was filed as active); inconclusive means small, poorly fitted or top-dose-only effect, or another doubt; inactive means no such curve, though single readings can be large or run the other way.

CCc1ccc(NC(=O)CNS(=O)(=O)c2c(C)noc2C)cc1	ALDH1A1 block inconclusive
COc1ccccc1NC(=O)c1ccc(NC(=O)CSc2nnnn2C)cc1	ALDH1A1 block 0.79µM
Cc1cccc(C(=O)N[C@H](C(=O)OCC(=O)NC2CCS(=O)(=O)C2)C(C)C)c1 (stereo partly drawn)	none (no result: IMPase inh)
O=C(Nc1ccccc1)N(O)c1ccc(Cl)cc1	ALDH1A1 block 1µM
CCN(CC)C(=S)SCC(=O)c1ccc(F)cc1	ALDH1A1 block inconclusive
CCOc1ccc(S(=O)(=O)N(CC(=O)N/N=C/c2ccc(-c3ccc([N+](=O)[O-])cc3)o2)c2ccccc2)cc1	ALDH1A1 block 25.1µM
C=CCc1ccccc1OC[C@H](O)CNC(C)C	none
CCOc1cccc(C(=O)NC(=S)Nc2cccnc2)c1	ALDH1A1 block inconclusive (no result: IMPase inh)
CCOC(=O)c1sc2ncnc(N3CCN(C(=O)OCC)CC3)c2c1C	none
Cc1cccc2sc(NNC(=O)c3cc(=O)c4ccccc4o3)nc12	none (no result: HPGD block, IMPase inh)
O=C(Cn1cnc2sc(-c3ccccc3)cc2c1=O)NCc1ccco1	HPGD block 16µM, ALDH1A1 block inconclusive
COC(=O)C1=C(C)NC(C)=C(C(=O)OCCN(C)Cc2ccccc2)C1c1cccc([N+](=O)[O-])c1 (stereo not drawn)	none (no result: IMPase inh)
Cc1ccc(C2CC(=O)NC(SCCC(C)C)=C2C#N)cc1 (stereo not drawn)	HPGD block inconclusive, ALDH1A1 block 13µM
O=c1[nH][nH]cc1C=Nc1ccccc1O	ALDH1A1 block inconclusive
O=C(NNC(=S)Nc1ccc(Cl)cc1)c1cccs1	ALDH1A1 block 11µM (no result: HPGD block, IMPase inh)
C=CCn1c(SCC(=O)c2cccs2)nc2sc(C)c(C)c2c1=O	none
COc1ccc(C(=O)Nc2ccc(N3CCCCC3)cc2)cc1Br	none (no result: IMPase inh)
O=C(CN1C(=O)C2C3C=CC(C3)C2C1=O)N1CC(=O)N(CCc2ccccc2)C(=O)C1 (stereo not drawn)	ALDH1A1 block 28µM
Cc1cc(=O)[nH]c(SCC(=O)N2CCCc3ccccc32)n1	none
O=C(O)c1ccc(NC2=C(N3CCOCC3)C(=O)c3ccccc3C2=O)cc1	ALDH1A1 block 19µM (no result: IMPase inh)
CCC(=O)NC(=S)Nc1ccc(S(=O)(=O)NC(C)C)cc1	none
CCOc1ccc(/C=C/C(O)=C2/C(=O)NC3(C)CC2c2ccccc2O3)cc1OC (stereo not drawn)	none (no result: HPGD block, IMPase inh)
CCCCCC/C=C1\CC(C(=O)OCC)Oc2ccccc21 (stereo not drawn) (tested in a mixture with another compound)	none (no result: IMPase inh)
O=C1CCCCC1Sc1nnc(-c2ccc3c(c2)OCO3)o1 (stereo not drawn)	none (no result: HPGD block, IMPase inh)
Nc1nnc(SCC(=O)N2CCc3ccccc3C2)s1	none (no result: HPGD block, IMPase inh)
CCCNC(=O)COC(=O)/C(C#N)=C/c1cc(C)n(CCC)c1C	none (no result: HPGD block, IMPase inh)
CCOC(=O)c1c(C)n(-c2ccccc2)c2ccc(OC(=O)c3ccccc3)cc12	none (no result: HPGD block, ALDH1A1 block)
O=C1CC(SC2=NCCS2)C(=O)N1c1ccc(Cl)cc1 (stereo not drawn)	ALDH1A1 block inconclusive (no result: IMPase inh)
O=C(CSc1nc2[nH]ncc2c(=O)[nH]1)N1CCCC1	none
COCCCn1c(=O)cc(C)[nH]c1=S	none (no result: HPGD block, IMPase inh)
O=C(NCc1ccccc1)c1ccc(Oc2ccc(C(=O)NCc3ccccc3)cc2)cc1	HPGD block 13µM
Cc1ccc(N/N=C/c2cccnc2)cc1	ALDH1A1 block inconclusive (no result: IMPase inh)
CCCCOC(=O)c1ccc(NC(=O)/C=C/c2cccs2)cc1	none
O=C(NC(=S)Nc1ccc(S(=O)(=O)N2CCCC2)cc1)c1cccs1	HPGD block inconclusive (no result: IMPase inh)
O=C(CCCOc1ccc(Cl)cc1Cl)N1CCN(c2ccccn2)CC1	HPGD block inconclusive, IMPase inh inconclusive
COc1ccc(Cl)cc1NS(=O)(=O)c1cc(Cl)ccc1OC	none
O=C(Cn1cc(C(=O)C2CCCCC2)c2ccccc21)Nc1ccccc1Cl	none (no result: HPGD block, ALDH1A1 block)
C(=N\n1cnnc1)/c1cn(Cc2ccccc2)c2ccccc12	ALDH1A1 block 13µM
CCOC(=O)c1cc(CC)sc1/N=C/C1C(=O)CC(C)(C)CC1=O	ALDH1A1 block 11µM
Cn1c(=O)c2c(SCc3cccnc3)nc(C3CC3)nc2n(C)c1=O	none
CCOC(=O)c1cc(CC)sc1/N=C/C1=C(O)CCCC1=O	none (no result: IMPase inh)
Cc1nn(-c2cccc(Cl)c2)c2c1C(c1cccnc1)C(C#N)=C(N)O2 (stereo not drawn)	ALDH1A1 block 7.94µM
Cc1ccc(S(=O)(=O)NCC(=O)N/N=C/c2ccc(Cl)cc2)cc1	ALDH1A1 block inconclusive (no result: IMPase inh)
Cc1c(N2C(=O)/C(=C\C3CC=CCC3)SC2=S)c(=O)n(-c2ccccc2)n1C (stereo not drawn)	ALDH1A1 block 1.3µM (no result: HPGD block, IMPase inh)
O=C(O)c1ccccc1C(c1ccc(O)cc1)c1ccc(O)cc1	ALDH1A1 block 28µM (no result: IMPase inh)
CCOC(=O)Cc1csc(NC(=O)CSc2ncnc3c2cnn3-c2ccccc2Cl)n1	ALDH1A1 block inconclusive
